Source: PubChem BioAssay (NCI)
Values joined by “and” are separate entries in the source; they are usually repeats but may differ in a detail not shown here. Identical values can stand only once. The panel holds about 79,000 compounds, 15% with a hit somewhere; the sample as a whole holds those more often. A structure can be active in one record and inactive in another. Active and inactive are the calls of the source. Rule as the data show it: active = growth inhibition above about 70%; inactive = the rest.

Assay: NCI Yeast Anticancer Drug Screen. Data for the rad50 strain (AID 155);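 also: 0% = growth of vehicle-only cultures of the same strain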
Conditions: S. cerevisiae rad50 strain growth inhibition; at 1.2 µM; stronger effect = higher value
Outline: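 Compounds were tested on a yeast strain with an engineered DNA damage repair alteration; the reported value is growth inhibition normalised to vehicle treatment.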

SMILES | growth inhibition
O=C(O)c1ccccc1.[Ag] | 95% (active)
CC(=O)[O-].O=C([CH-]C(=O)c1ccccc1)c1ccccc1.O=C([CH-]C(=O)c1ccccc1)c1ccccc1.[Sm+3] | 9% (inactive)
C=C[C@H]1CN2CC[C@H]1C[C@@H]2[C@@H](O)c1ccnc2ccccc12 | 2% (inactive)
O=c1c2ccccc2[se]n1-c1cccnc1 | -6% (inactive)
[Pt].c1ccc(P(CCP(c2ccccc2)c2ccccc2)CCP(c2ccccc2)c2ccccc2)cc1 | -13% (inactive)
CC12CCC(C1)C(C)(C)C2OC(=O)c1ccccc1N (stereo not given) | 9% (inactive)
OC1(c2ccccc2)CC2CCC(C1)N2CCCC(O)(c1ccccc1)c1ccccc1 (stereo not given) | -6% (inactive)
COC(=O)C(F)C(Br)C(=O)OC (stereo not given) | -5% (inactive)
CCCCCCCCCC[Se]C#N | 2% (inactive)
CNCC(O)c1ccc(O)c(O)c1.[Pt].c1ccc([PH+](c2ccccc2)c2ccccc2)cc1.c1ccc([PH+](c2ccccc2)c2ccccc2)cc1 | -1% (inactive)
Nc1nc(N)c(-c2ccc(Cl)c(Cl)c2)c(CP(Cl)(Cl)(Cl)Br)n1 | 9% (inactive)
Cc1ccc(P(c2ccc(C)cc2)c2ccc(C)cc2)cc1 | 16% (inactive)
CC1CC(C)CC(C)C(O)/C(C#N)=C/C=C/CC(C2CCCC2C(=O)O)OC(=O)CC(O)C(C)C1 (stereo not given) | 94% (active)

Same assay, conditions: S. cerevisiae rad50 strain growth inhibition; at 3.7 µM; stronger effect = higher value

SMILES | growth inhibition
O=C(O)c1ccccc1.[Ag] | 101% (active)
CC(=O)[O-].O=C([CH-]C(=O)c1ccccc1)c1ccccc1.O=C([CH-]C(=O)c1ccccc1)c1ccccc1.[Sm+3] | -5% (inactive)
C=C[C@H]1CN2CC[C@H]1C[C@@H]2[C@@H](O)c1ccnc2ccccc12 | 10% (inactive)
O=c1c2ccccc2[se]n1-c1cccnc1 | 27% (inactive)
[Pt].c1ccc(P(CCP(c2ccccc2)c2ccccc2)CCP(c2ccccc2)c2ccccc2)cc1 | 11% (inactive)
CC12CCC(C1)C(C)(C)C2OC(=O)c1ccccc1N (stereo not given) | 6% (inactive)
OC1(c2ccccc2)CC2CCC(C1)N2CCCC(O)(c1ccccc1)c1ccccc1 (stereo not given) | -15% (inactive)
COC(=O)C(F)C(Br)C(=O)OC (stereo not given) | 60% (inactive)
CCCCCCCCCC[Se]C#N | -38% (inactive)
CNCC(O)c1ccc(O)c(O)c1.[Pt].c1ccc([PH+](c2ccccc2)c2ccccc2)cc1.c1ccc([PH+](c2ccccc2)c2ccccc2)cc1 | -3% (inactive)
Nc1nc(N)c(-c2ccc(Cl)c(Cl)c2)c(CP(Cl)(Cl)(Cl)Br)n1 | 46% (inactive)
Cc1ccc(P(c2ccc(C)cc2)c2ccc(C)cc2)cc1 | 26% (inactive)
CC1CC(C)CC(C)C(O)/C(C#N)=C/C=C/CC(C2CCCC2C(=O)O)OC(=O)CC(O)C(C)C1 (stereo not given) | 97% (active)

Same assay, conditions: S. cerevisiae rad50 strain growth inhibition; at 5.0 µM (retest, dose inferred, filed as 0.5); stronger effect = higher value

SMILES | growth inhibition
COC(COC(N)=O)C1=C(N2CC2)C(=O)C(C)=C(N2CC2)C1=O (stereo not given) | 47% (inactive)
Cc1nc(Cl)c(CBr)c(Cl)n1 | 38% (inactive)
C[n+]1[se]nc2cc(C(=O)c3ccccc3)ccc21 (tested in a mixture with another compound) | 99% (active)
O=C(O)c1ccccc1.[Ag] | 97% (active) and 58% (inactive)
CC(=O)[O-].O=C([CH-]C(=O)c1ccccc1)c1ccccc1.O=C([CH-]C(=O)c1ccccc1)c1ccccc1.[Sm+3] | 55% (inactive)
CC(C)(Br)C(=O)C(Br)Br | 97% (active)
COC1(OC)C(Cl)=C(Cl)C(Cl)=C1Cl | 9% (inactive)
C=C[C@H]1CN2CC[C@H]1C[C@@H]2[C@@H](O)c1ccnc2ccccc12 | 2% (inactive)
[C-]#[O+].[C-]#[O+].[Ir].[O-]c1ccc2ccccc2c1N=Nc1ccccc1 | -4% (inactive)
O=C(Nc1ccccc1)OC(C[N+](=O)[O-])C(Cl)(Cl)Cl (stereo not given) | 12% (inactive)
O=c1c2ccccc2[se]n1-c1cccnc1 | 8% (inactive)
[Pt].c1ccc(P(CCP(c2ccccc2)c2ccccc2)CCP(c2ccccc2)c2ccccc2)cc1 | 22% (inactive)
CC12CCC(C1)C(C)(C)C2OC(=O)c1ccccc1N (stereo not given) | -6% (inactive)
CC(=O)[O][Hg][c]1cc2c(cc1O)Cc1cc([N+](=O)[O-])ccc1-2 | 95% (active)
OC1(c2ccccc2)CC2CCC(C1)N2CCCC(O)(c1ccccc1)c1ccccc1 (stereo not given) | -8% (inactive)
ClC1=C(Cl)C(Cl)(Cl)SS1 | 100% (active)
COC(=O)C(F)C(Br)C(=O)OC (stereo not given) | 88% (active)
c1ccc2c(NCCCCCCNc3c4ccccc4nc4ccccc34)c3ccccc3nc2c1 | 68% (inactive)
c1ccc2c(NCCCCCCCCNc3c4ccccc4nc4ccccc34)c3ccccc3nc2c1 | 87% (active)
CN(Cc1ccccc1)CC(O)c1ccc(Cl)cc1 (stereo not given) | -4% (inactive)

SMILES | growth inhibition
Br[C](Br)(Br)[Hg][c]1ccccc1 | 99% (active)
Cc1cc(N=Nc2ccccc2C)ccc1N | 34% (inactive) and 23% (inactive)
C/C(=N\N=C(/[Se])N1CC2CCC(CC2)C1)c1ccccn1 | 62% (inactive)
CCCCCCCCCC[Se]C#N | 30% (inactive)
CNCC(O)c1ccc(O)c(O)c1.[Pt].c1ccc([PH+](c2ccccc2)c2ccccc2)cc1.c1ccc([PH+](c2ccccc2)c2ccccc2)cc1 | -8% (inactive)
CCN(CC)CC.CCOc1ccc(NC(=O)N=C=[N-])cc1.[CH-]1CCCCC1.[CH-]1CCCCC1.[CH-]1CCCCC1.[Cl-].[Sn+4] | 99% (active)
Cc1cc(N(C)C)c2ccccc2[n+]1CCCCCCCCCC[n+]1c(C)cc(N(C)C)c2ccccc21 | 92% (active)
CCC[CH2][Sn]1([CH2]CCC)[O]CC(CN2CCCC2)[O]1 (stereo not given) | 30% (inactive)
N#Cc1ccc([Se]c2ccccc2)cc1 | 91% (active)
O=c1ssc(Cl)c1Cl | 97% (active)
Nc1nc(N)c(-c2ccc(Cl)c(Cl)c2)c(CP(Cl)(Cl)(Cl)Br)n1 | 53% (inactive)
Cc1ccc(P(c2ccc(C)cc2)c2ccc(C)cc2)cc1 | 57% (inactive)
O=C(O)c1ccccc1[Se][Se]c1ccccc1C(=O)O | 50% (inactive)
CC1CC(C)CC(C)C(O)/C(C#N)=C/C=C/CC(C2CCCC2C(=O)O)OC(=O)CC(O)C(C)C1 (stereo not given) | 98% (active)
CCC[CH2][Pb]([Cl])([CH2]CCC)[CH2]CCC | 99% (active)
CNC(Cc1ccccc1)c1ccc(OC)c(OC)c1 (stereo not given) | 69% (inactive)
CC1C(=O)OCC1(C)O (stereo not given) | 1% (inactive)
O=C(Nc1ccccc1)c1cc([N+](=O)[O-])ccc1O | -1% (inactive)
N=P(c1ccccc1)(c1ccccc1)c1ccccc1 (tested in a mixture with another compound) | 10% (inactive)
